Assays:
Assay in all cases: PBM binding z-score (relative to random genomic background probes); higher = stronger binding; sequences stand for … in GC…GCGATTGACAGCGTAGAATGAAGG
[1] = test system: RARb homodimer (NR concentration 270 nM)
Procedure, shortened: (§1)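 Random background probes are the reference for binding z-scores. These scores derive from regression-normalized fluorescence on custom Agilent 4×180K protein-binding microarrays incubated 1 h with ligand-free nuclear receptor dimers. Binding was detected with antibodies against each partner (one per run).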

[2] = test system: RARg:RXRa (NR concentration 270 nM, RXRa partner concentration 90 nM)
Procedure, shortened: as §1

[3] = test system: RARg homodimer (NR concentration 270 nM)
Procedure, shortened: as §1

[4] = test system: RXRa DBDmut IVT, anti-RXR (DBD mutation: RXRa K156A/R161A, NR concentration 90 nM)
Procedure, shortened: as §1

[5] = test system: RXRa homodimer (NR concentration 180 nM)
Procedure, shortened: as §1

[6] = test system: THRa:RXRa (NR concentration 90 nM, RXRa partner concentration 90 nM)
Procedure, shortened: as §1

[7] = test system: THRa homodimer (NR concentration 90 nM)
Procedure, shortened: as §1

[8] = test system: VDR homodimer (NR concentration 270 nM)
Procedure, shortened: as §1

| Sequence | PBM binding z-score [1] | PBM binding z-score [2] | PBM binding z-score [3] | PBM binding z-score [4] | PBM binding z-score [5] | PBM binding z-score [6] | PBM binding z-score [7] | PBM binding z-score [8] |
| --- | --- | --- | --- | --- | --- | --- | --- | --- |
| TCATATAGGTAAAAGGTGAGAGTCGGTGTGGTAA | 1.5 | 1.39 | 0.67 | 1.49 | 2.55 | 1.26 | 0.546 | 0.255 |
| GATACAGGGTCAGCTAGAGGCCAGAGTTTGGAAA | 3.66 | 6.53 | 4.92 | 1.38 | 4.29 | 3.04 | 0.526 | 1.17 |
| ACTAGCAGGCCAAGGGTCTCTCAAGATTAGTCCG | -0.0592 | -0.0301 | 0.272 | -0.533 | 0.0173 | -0.234 | -0.93 | -0.872 |
| CCGGCTAGGTCATGGTCAGCTAATCTACAGTATG | 3.33 | 4.11 | 4.99 | 1.48 | 3.01 | 2.99 | 1.57 | 0.619 |
| TAGCCTAGGTCAGAGCGGGCCAGTATACGCTATA | 1.85 | 2.55 | 3.13 | -0.459 | 1.18 | 2.85 | -0.121 | -0.402 |
| CCTAGCAGGCCAAGCTGGGTCACTCAAGGCTTGA | 2.2 | 1.64 | 1.65 | -0.265 | 1.17 | 3.28 | -0.143 | -0.334 |
| GCAGACAGGTGAAACGCAGGTAACGCAGGGTGGC | 0.284 | 1.13 | 0.47 | -0.945 | 0.641 | 1.51 | -0.416 | -0.757 |
| CCTAGCAGGCCAATCTGGGTCGCTCAAGGCTTGA | 0.548 | 0.673 | -0.21 | -0.847 | 0.755 | 2.75 | -0.707 | -0.559 |
| CGTCCAAGGTCAAAGGTCAGTGACGAGATGACGG | 5.47 | 8.79 | 8.22 | 3.93 | 10.5 | 4.85 | 2.69 | 3.54 |
| ATCTGTAGGTTAAGGGTCATTCAGGTTGGTTCGC | 4.02 | 5.03 | 3.89 | 2.02 | 6.57 | 3.69 | 2.07 | 4.28 |
| CTCGAAAGGTCGGTTGAGGTGAGTAGACGGATAA | 2.44 | 2.67 | 2.67 | 0.673 | 2.28 | 5.01 | 1.3 | 0.235 |
| CCTACTGGGCCATCAGGTCATAGATATCAACGTT | 2.46 | 2.03 | 1.95 | -0.116 | 1.28 | 3.09 | 2.91 | 1.11 |
| ATATGTAGGTTATCGGGTCATTCAATTTGCGCAT | 3.35 | 3.52 | 2.68 | 1.57 | 3.4 | 3.59 | 2.86 | 2.76 |
| CATACAGGGTCACCTAGGCCAGAGTAGGGACGGC | 3.71 | 5.53 | 5.52 | 2.15 | 6.27 | 3.65 | 1.57 | 2.32 |
| GGAACGAGGGCAAAGTTGATAACATCTGTCGACG | 1.21 | 2.19 | 1.97 | 2.93 | 1.93 | 1.27 | -0.123 | 1.42 |
| TCATATAGGTAAAAGGTGAAAGTCGGTGTGGTAA | 2.06 | 2.24 | 1.17 | 1.87 | 2.96 | 1.77 | 0.633 | 0.737 |
| CCGACTGGGGCAAAGGATACCATACTCAGTACGA | 0.263 | 0.271 | 0.572 | -0.0232 | 0.075 | -0.155 | -0.322 | -0.406 |
| TCTAGCAGGCTAGAGGGTCACTCAAGAGGTACGG | 2.47 | 2.08 | 1.81 | 0.0423 | 2.42 | 1.59 | -0.445 | 0.31 |
| GCTGACAGGTGAAACGCAGGTAACTCAGGGTGGC | 0.252 | 0.825 | 0.362 | -0.702 | 0.505 | 1.27 | -0.547 | -0.647 |
| TCGAGTAGGTTACCAGTGGGGCATTCAGCTTTCT | 0.636 | 1.06 | 0.275 | 0.241 | 0.437 | 0.157 | -0.534 | -0.388 |
| CCTGCTAGGTCTTGGTCAGCTAATCTACAGTATG | 0.408 | -0.194 | -0.144 | 0.336 | -0.394 | -0.178 | -0.108 | -0.656 |
| TTACCAACGTGAAAGGTCGTTGATGCACGCCTTG | 1.63 | 1.54 | 0.872 | 0.467 | 2.73 | 1.35 | -0.282 | 1.13 |
| GCTAGCCGGCCATTTGGGTCACTCAATGACGGGC | 1.75 | 0.912 | 1.1 | -0.739 | 0.725 | 1.62 | 0.719 | 0.157 |
| ATCGAAAGGTCGAGGTCAGTATAGAGAAAGGGAA | 4.73 | 5.69 | 6.16 | 2.01 | 5.46 | 3.84 | 1.93 | 2.73 |
| ACTAGCAGGCCAAGGGCCACTCAAGATTAGTCCG | 0.598 | 0.143 | 0.443 | -0.506 | 0.0111 | -0.212 | -0.921 | -0.964 |
| TAGCCTTGGTCAGATCGGGCCAGTATACGCTATA | -0.204 | -0.284 | 0.118 | -1.12 | -0.507 | 1.29 | -0.783 | -0.709 |
